Most compounds without a hit are left out; they make up all but 2.9% or so of the library.
IP6K1 inh: inhibitors of human IP6K1 | activity change, % (series mostly up to about 58 µM) | AID 1645851 | IP6K1 kinase, ADP-Glo luminescence, 2 h; stronger effect = lower value | actives 0.81% (n = 140,000) | Q92551; in the data active means activity change below about -25%; further: on the % scale 0 is the no-effect control and ±100 the full control effect
Target sequence (Q92551 whole entry, looked up): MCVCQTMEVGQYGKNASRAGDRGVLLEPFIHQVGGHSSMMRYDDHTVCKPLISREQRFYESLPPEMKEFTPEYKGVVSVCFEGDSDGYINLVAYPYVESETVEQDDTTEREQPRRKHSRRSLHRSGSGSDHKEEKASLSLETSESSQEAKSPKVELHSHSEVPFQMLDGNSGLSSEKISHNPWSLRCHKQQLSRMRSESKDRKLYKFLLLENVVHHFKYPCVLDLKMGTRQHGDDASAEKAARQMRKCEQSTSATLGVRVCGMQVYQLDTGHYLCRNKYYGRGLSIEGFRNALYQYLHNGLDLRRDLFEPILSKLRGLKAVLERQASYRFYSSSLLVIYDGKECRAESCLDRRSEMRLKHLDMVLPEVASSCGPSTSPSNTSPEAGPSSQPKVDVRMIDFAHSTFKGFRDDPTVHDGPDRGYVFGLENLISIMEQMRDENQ
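ADP-Glo luminescence measures ADP made by human IP6K1 during a 2 h RT reaction with ATP/IP6 (mix at 1.3 mM/130 uM); top library doses 57.5 and 19.1 uM final.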
HEK293 viab: cell viability loss counter-screen | HEK-293-SNCA-luc viability, GF-AFC fluorescence, 24 h | Potency, µM (top dose mostly 57.1 µM), for the others: at the highest dose activity change, negative = cytotoxicity, hits mostly cytotoxic | actives 0.12% (n = 150,000);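 further: potency means the concentration at half of the fitted maximal effect; 0% = DMSO-treated cells and -100% = medium-only wells without cells; nearly all actives have a fitted effect of over 30% in size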
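Cytotoxicity counterscreen: after 24 h compound treatment of genome-edited SNCA-luciferase HEK-293 cells, live-cell protease substrate GF-AFC read by fluorescence after 30 min; activity scaled between DMSO (0%) and medium-only (-100%), curves Hill-fitted.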
SNCA expr inhib: inhibitors of alpha-synuclein (SNCA) gene expression | Potency, µM (highest dose often 57.2 µM), inactives show at the top dose activity change, negative = inhibition, usual class: inhibitors | AID 1671194 | actives 0.17% (n = 140,000) | HEK-293 SNCA-luciferase knock-in, luminescence, 24 h;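 further: potency means the concentration at half of the fitted maximal effect; plate controls were DMSO cells for no effect and cell-free wells for full effect; nearly all actives have a fitted effect of over 45% in size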
KDM5B inhibitor: inhibitors of human KDM5B histone demethylase | KDM5B demethylase, FDH-coupled NADH fluorescence (FDH is formaldehyde dehydrogenase) | Potency, µM (series often up to 57.7 µM), usual class: inhibitors | AID 1347165 | actives 2.6% (n = 220,000); further: potency means the concentration at half of the fitted maximal effect; 0% is about no effect; nearly all actives have a fitted effect of over 70% in size
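Coupled FDH/NAD⁺ fluorescence readout. KDM5BΔAP 200 nM final; compound titration, 10 min RT preincubation; substrate mix 12.5 µM H3K4me3, 25 µM 2-OG, 50 µM Fe(II), 100 µM ascorbate, 0.25 mM NAD⁺, 0.25 U/mL FDH; ΔRFU over 30 min.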
* = called active by the depositor; i = inactive; ? = inconclusive; . = no result shown; [ ] = another dose, or the depositor's remark. Unless noted, the call rests on the fitted dose curve; in most records, active means well fitted curve in the direction sought with a large enough effect; inconclusive means small, poorly fitted or top-dose-only effect, or another doubt; inactive means no such curve, though single readings can be large; an effect the other way counts as inactive or inconclusive.

SMILES	IP6K1 inh	HEK293 viab	SNCA expr inhib	KDM5B inhibitor
COc1ccc2nc3n(c2c1)[C@@H](CNS(=O)(=O)c1ccc(F)cc1)COC3	-2	-1%[87.6 µM]	-1%[87.6 µM]	i
COc1ccccc1OCC(=O)c1ccc2c(c1)N(CC(=O)N(C)Cc1ccccc1)C(=O)CO2	4	?	6%	i
CC(Sc1ncnc2nc[nH]c12)C(=O)NCCc1ccc(Cl)cc1Cl (stereo not drawn)	.	.	.	i
Cc1nc(Nc2n[nH]c3c2CN(C(=O)NC(CN(C)C)c2ccccc2)C3(C)C)c2sccc2n1 (stereo not drawn)	-5	7.5µM*	.	.
O=S(=O)(N[C@H]1CO[C@H]2[C@@H]1OC[C@@H]2Nc1nccc(-c2ccc3c(c2)OCO3)n1)c1ccc2ccccc2c1	2	-16%	?	28µM*
O=C(N/N=C/c1c2ccccc2cc2ccccc12)c1cccs1	.	.	.	i
O=C(Cc1ccsc1)NCc1nnc2ccc(-c3ccc(Cl)cc3)nn12	41	-3%	5%	25µM*
N#Cc1ccc(CNC(=O)[C@@H]2Cc3nc[nH]c3CN2C(=O)NC2CCCCC2)cc1	6	-9%[87.6 µM]	-17%[87.6 µM]	i
CCCCCCCCS(=O)(=O)CCCCO	.	.	.	i
CCCNC(=O)Cc1csc2nc(C)c(-c3cc(C)n(-c4ccc(C(C)C)cc4)n3)c(=O)n12	6	7%	-15%	28µM*
O=C(c1ccncc1)N1CCC(N2CC3CC(C2)[C@H]2CCCC(=O)N2C3)CC1 (stereo partly drawn)	8	-1%	10%	18µM*
O=c1cc(N2CCOCC2)oc2c(NCc3ccc(F)cc3)nccc12	-2	-10%[87.6 µM]	-6%[87.6 µM]	35µM*
O=C(c1ccc2cc[nH]c2c1)N1CCCC(c2nn[nH]n2)C1 (stereo not drawn)	-11	3%	-11%	22µM*
COc1ccccc1CC(=O)N1CCCc2ncc(C(=O)Nc3cccc(C(F)(F)F)c3)cc21	5	-12%	3%	?
C#CC[C@H](c1nc2cc(Cl)ccc2c(=O)n1Nc1ccccc1)N(CCCN)C(=O)c1cccc(Cl)c1F	13	?	.	.
Cc1ccc(-n2ncc3c(N4CCCCC4)ncnc32)cc1Cl	-4	7%	7.1µM*	i
CC(NC(=O)/C=C/c1ccc(Cl)cc1)c1ccc(NC(N)=O)cc1 (stereo not drawn)	.	.	.	i
COc1ccc(-c2ccnc3nc(-c4ccccc4OC)nn23)c(F)c1	-3	-4%	21%	?
O=C(Cn1ccn2nc(-c3ccc(F)cc3)c(CO)c2c1=O)NCc1ccccc1Br	0	-4%	-16%	22µM*
c1csc(-c2nc3nccc(-c4ccncc4)n3n2)c1	-3	4%	87%	28µM*
O=C(N[C@H]1C[C@H]2C(=O)Nc3ccc(-c4cccs4)cc3C(=O)N2C1)c1ccccc1	-17	-28%[87.6 µM]	?	32µM*
N#Cc1ccc(-c2c(-c3ccccc3)ncn2CCNc2cccnc2)cc1	13	-3%	33%	28µM*
Cc1ccc(S(=O)(=O)N[C@H]2CC(C)(C)[C@@H]3C[C@@](C)(O)CC[C@]23CCC(=O)NCCc2c[nH]c3ccccc23)cc1	-8	0%	-11%	i
Fc1ccc(CN2Cc3[nH]cnc3C[C@H]2c2nc(-c3ccc(F)c(Cl)c3)no2)cc1	-8	-19%[87.6 µM]	29%[87.6 µM]	35µM*
COCC(=O)N1CCC(O)(c2ccccc2)[C@H](N2CCCC2)C1 (stereo partly drawn)	25	-2%	-11%	?
SMILES	IP6K1 inh	HEK293 viab	SNCA expr inhib	KDM5B inhibitor
Cc1ccc(-c2cc(C(=O)N3CCN(Cc4ccc(C#N)cc4)CC3)c3ccccc3n2)o1	.	.	.	i
O=C(NC1CCCc2c1[nH]c1ccccc21)c1cccs1 (stereo not drawn)	-2	-7%	-10%	?
Cc1ccccc1-c1cc(C(=O)NCc2cccnc2)c2c(c1)N(C)CCO2	-18	-18%[87.6 µM]	?	35µM*
Cc1cc2cc(-c3c(C)noc3C)nc(N3CCN(c4ccccn4)CC3)c2o1	-11	-4%[87.6 µM]	-28%[87.6 µM]	32µM*
COc1ccc(OC)c(S(=O)(=O)Nc2ccccc2CCc2nc3ccccc3n2C)c1	.	.	.	i
COCC(=O)N1CCC(N2C(=O)c3c(c(C)nn3-c3ccccc3)C2C(C)C)CC1 (stereo not drawn)	-6	.	.	.
O=C(c1ccsc1)N1CCC(Nc2cccnc2)C1 (stereo not drawn)	5	-17%	-25%	13µM*
C[C@H](NCc1ccc2c(c1)nc(NC(=O)c1ccc(-c3cn[nH]c3)s1)n2CCc1ccccc1)C(C)(C)C	.	?	6.8µM*	.
CC1(CCCCN2CCOCC2)COc2ccc(C(=O)Nc3cccnc3)cc2N1 (stereo not drawn)	10	-4%[87.6 µM]	62%[87.6 µM]	?
CN(Cc1ccccc1)c1ccc2cc(S(=O)(=O)N3CCCCC3)ccc2n1	-1	3%	25µM*	i
